# From PubChem BioAssay
# Activity calls are given as the source filed them.
# Key:
# [1] = tested on: PRMT1 (protein arginine N-methyltransferase 1); assay: small molecules binding arginine methyltransferase PRMT1 – biochemical, small-molecule microarray, 635 nm fluorescence, primary screen (AID 1088); details: higher = more signal;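 also: binding of Prmt1 protein to compounds spotted on small-molecule microarray slides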
# [2] = growth effects on S. cerevisiae YJM789 – YJM789 clinical isolate, OD600, 24 h, basal, primary screen (AID 1089); details: higher = more signal, called active from +8 up or from −8 down;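 also: growth of clinical yeast isolate S. cerevisiae YJM 789 seeded 1000 cells per well; test concentration not given here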
# [3] = S. pombe growth modifiers, basal conditions – strain 972, OD600, 24 h, no modulator, primary screen (AID 1090);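 also: basal condition with compound alone and no growth modifier present; test concentration not given here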; details: S. pombe 972 growth, higher = more signal, called active from +8 up or from −8 down
# [4] = budding yeast growth modifiers under rapamycin – strain BY4716, OD600, 96 h, primary screen (AID 1091); also: test concentration not given here; details: S. cerevisiae BY4716 + rapamycin, higher = more signal, called active from +8 up or from −8 down
# [5] = target: Torsin-1A-interacting protein 2 (Homo sapiens) (UniProt Q8NFQ8); assay: small molecules binding lysate-expressed LULL1 – cell lysate, human LULL1 lysate, 635/667 nm fluorescence, primary screen (AID 1092); details: small-molecule microarray, hLULL1 lysate binding, 635 nm fluorescence; higher = more signal;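 also: probe is lysate of COS7 cells overexpressing human LULL1; score merges per-feature 667 nm fluorescence with signal-to-noise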
# Sequence of Torsin-1A-interacting protein 2 (Homo sapiens) (Q8NFQ8 whole entry, looked up): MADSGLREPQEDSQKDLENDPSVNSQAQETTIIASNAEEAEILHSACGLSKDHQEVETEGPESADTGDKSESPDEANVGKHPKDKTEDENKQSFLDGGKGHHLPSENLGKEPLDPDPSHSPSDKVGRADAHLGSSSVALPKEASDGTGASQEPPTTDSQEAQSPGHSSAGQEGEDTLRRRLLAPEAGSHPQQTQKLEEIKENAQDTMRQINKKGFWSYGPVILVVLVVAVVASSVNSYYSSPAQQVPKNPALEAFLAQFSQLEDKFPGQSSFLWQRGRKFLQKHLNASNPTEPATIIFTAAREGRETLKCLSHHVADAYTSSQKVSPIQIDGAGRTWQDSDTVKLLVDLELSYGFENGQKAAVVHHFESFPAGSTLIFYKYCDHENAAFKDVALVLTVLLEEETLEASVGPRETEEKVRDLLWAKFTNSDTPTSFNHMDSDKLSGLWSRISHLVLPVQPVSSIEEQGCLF
# [6] = optical density change of DRC41 E. coli – strain DRC41, OD650, 24 h, E. coli filamentation project, primary screen (AID 1093);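 also: MC1000 strain lacking acrAB efflux and sulA so SOS filamentation is blocked; test concentration not given here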; details: E. coli DRC41 growth, higher = more signal, called active from +8 up or from −8 down
# [7] = probe aLefty2 binding to arrayed compounds – biochemical, biotinylated probe, 635/667 nm fluorescence, primary screen (AID 1094); details: small-molecule microarray, higher = more signal;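 also: score merges spot fluorescence near 667 nm with spot signal-to-noise ratio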
# [8] = tested on: Noggin (protein binding on small-molecule microarray); assay: small molecules binding Noggin protein – biochemical, 635/667 nm fluorescence, primary screen (AID 1095); details: 635 nm fluorescence, higher = more signal;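 also: score merges 667 nm feature fluorescence with signal to noise over triplicate slides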
# [9] = target: Neurogenic locus notch homolog protein 3 (Homo sapiens) (UniProt Q9UM47); assay: small molecules binding NOTCH3 protein – biochemical, 635/667 nm fluorescence, primary screen (AID 1096); details: small-molecule microarray, 635 nm fluorescence, higher = more signal
# Sequence of Neurogenic locus notch homolog protein 3 (Homo sapiens) (Q9UM47 whole entry, looked up): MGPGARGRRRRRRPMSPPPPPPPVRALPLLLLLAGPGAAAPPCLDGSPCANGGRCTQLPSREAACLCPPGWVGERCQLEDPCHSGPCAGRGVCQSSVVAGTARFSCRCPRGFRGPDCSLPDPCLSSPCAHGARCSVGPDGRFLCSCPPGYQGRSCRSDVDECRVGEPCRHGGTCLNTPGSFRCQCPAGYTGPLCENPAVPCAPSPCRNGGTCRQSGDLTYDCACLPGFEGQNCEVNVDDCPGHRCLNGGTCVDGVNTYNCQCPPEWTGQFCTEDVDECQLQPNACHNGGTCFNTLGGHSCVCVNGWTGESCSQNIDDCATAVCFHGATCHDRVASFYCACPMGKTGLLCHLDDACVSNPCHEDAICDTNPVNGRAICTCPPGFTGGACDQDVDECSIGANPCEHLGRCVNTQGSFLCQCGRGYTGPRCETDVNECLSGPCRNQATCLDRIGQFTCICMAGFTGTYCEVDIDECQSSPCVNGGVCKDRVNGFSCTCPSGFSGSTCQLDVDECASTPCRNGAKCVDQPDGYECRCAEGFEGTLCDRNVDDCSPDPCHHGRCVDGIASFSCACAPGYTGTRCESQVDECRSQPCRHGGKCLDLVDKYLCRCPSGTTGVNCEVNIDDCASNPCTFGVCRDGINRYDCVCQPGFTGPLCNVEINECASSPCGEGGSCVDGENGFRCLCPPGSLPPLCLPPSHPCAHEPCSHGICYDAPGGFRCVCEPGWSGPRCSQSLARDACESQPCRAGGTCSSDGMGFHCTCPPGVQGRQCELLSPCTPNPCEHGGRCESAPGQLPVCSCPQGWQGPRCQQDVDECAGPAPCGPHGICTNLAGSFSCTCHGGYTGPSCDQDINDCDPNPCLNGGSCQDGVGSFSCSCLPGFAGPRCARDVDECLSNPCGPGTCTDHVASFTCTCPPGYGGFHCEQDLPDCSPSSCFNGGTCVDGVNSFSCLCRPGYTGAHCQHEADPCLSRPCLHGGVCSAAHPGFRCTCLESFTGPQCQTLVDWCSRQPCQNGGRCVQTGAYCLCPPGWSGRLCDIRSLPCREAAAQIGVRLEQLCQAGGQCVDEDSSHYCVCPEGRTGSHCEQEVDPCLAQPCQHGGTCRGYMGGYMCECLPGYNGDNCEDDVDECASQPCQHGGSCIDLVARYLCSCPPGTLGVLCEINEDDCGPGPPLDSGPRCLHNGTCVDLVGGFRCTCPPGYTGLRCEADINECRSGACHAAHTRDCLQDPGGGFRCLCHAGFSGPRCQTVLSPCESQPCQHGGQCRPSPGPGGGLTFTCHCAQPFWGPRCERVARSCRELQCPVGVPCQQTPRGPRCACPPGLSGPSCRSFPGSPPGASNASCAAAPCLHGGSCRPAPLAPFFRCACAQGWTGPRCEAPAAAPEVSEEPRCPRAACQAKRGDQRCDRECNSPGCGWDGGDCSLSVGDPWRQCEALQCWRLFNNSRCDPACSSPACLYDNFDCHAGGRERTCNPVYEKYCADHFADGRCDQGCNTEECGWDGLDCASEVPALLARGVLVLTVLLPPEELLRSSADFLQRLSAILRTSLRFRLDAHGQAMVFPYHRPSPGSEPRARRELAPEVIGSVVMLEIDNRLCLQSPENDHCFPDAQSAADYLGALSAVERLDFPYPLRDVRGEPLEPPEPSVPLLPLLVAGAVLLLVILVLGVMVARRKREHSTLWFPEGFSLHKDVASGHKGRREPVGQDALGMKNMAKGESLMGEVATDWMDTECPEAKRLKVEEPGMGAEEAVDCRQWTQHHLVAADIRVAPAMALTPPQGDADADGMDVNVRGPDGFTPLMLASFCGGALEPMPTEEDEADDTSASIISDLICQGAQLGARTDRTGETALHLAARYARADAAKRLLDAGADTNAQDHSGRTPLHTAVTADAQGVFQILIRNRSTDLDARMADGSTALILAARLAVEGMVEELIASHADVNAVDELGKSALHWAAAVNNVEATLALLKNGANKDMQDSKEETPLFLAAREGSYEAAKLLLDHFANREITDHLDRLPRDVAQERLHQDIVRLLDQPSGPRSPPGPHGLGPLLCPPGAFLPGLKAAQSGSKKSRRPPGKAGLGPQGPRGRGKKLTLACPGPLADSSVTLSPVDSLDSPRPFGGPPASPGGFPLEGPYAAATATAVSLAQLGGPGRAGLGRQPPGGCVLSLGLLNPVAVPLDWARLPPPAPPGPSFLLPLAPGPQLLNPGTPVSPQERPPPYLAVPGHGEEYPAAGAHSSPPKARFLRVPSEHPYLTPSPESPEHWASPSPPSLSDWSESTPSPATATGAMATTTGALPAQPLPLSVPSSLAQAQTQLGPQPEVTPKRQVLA
# [10] = probe aEGFR binding to arrayed compounds – biochemical, biotinylated probe, 635/667 nm fluorescence, primary screen (AID 1097); details: small-molecule microarray, higher = more signal;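 also: probe is a biotinylated anti-EGFR antibody binding compounds printed on slides; score combines fluorescence near 667 nm and signal to noise of each spot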
# [11] = tested on: Plasmodium falciparum Sir2 (PF13_0152, Sir2A); assay: Plasmodium falciparum Sir2A binding compounds – biochemical, small-molecule microarray, 635 nm fluorescence, primary screen (AID 1098); details: fluorescence 635 nm, higher = more signal;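 also: score merges spot fluorescence intensity with its signal-to-noise ratio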
# [12] = probe aDKK1 binding to arrayed compounds – biochemical, biotinylated probe, 635/667 nm fluorescence, primary screen (AID 1099); details: small-molecule microarray, higher = more signal;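 also: score merges 667nm spot fluorescence with signal to noise across triplicate slides; reference of the scale not given here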
# [13] = probe aCHRDL2 binding to arrayed compounds – biochemical, biotinylated probe, 635/667 nm fluorescence, primary screen (AID 1100); details: small-molecule microarray, higher = more signal
# [14] = change in splice reporter luminescence, either direction, cell-based, HEK293, spliceosome inhibition project, primary screen (AID 1101); details: HEK293 splicing luciferase reporter, 24 h, higher = more signal, called active from +8 up or from −8 down;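 also: HEK293 cells carrying a splicing-competent luciferase reporter gene; test concentration not given here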
# [15] = target: Fibroblast growth factor 10 (Homo sapiens) (UniProt O15520); assay: compounds binding fibroblast growth factor 10 – biochemical, small-molecule microarray, 635 nm fluorescence, primary screen (AID 1102); details: FGF10 binding, fluorescence 635 nm, higher = more signal
# Sequence of Fibroblast growth factor 10 (Homo sapiens) (O15520 whole entry, looked up): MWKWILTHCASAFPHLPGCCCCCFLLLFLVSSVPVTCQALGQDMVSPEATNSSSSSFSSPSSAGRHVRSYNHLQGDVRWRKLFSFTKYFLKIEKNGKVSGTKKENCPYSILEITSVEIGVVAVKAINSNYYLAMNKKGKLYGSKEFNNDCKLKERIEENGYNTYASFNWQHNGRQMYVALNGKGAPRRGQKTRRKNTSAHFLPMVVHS
# [16] = tested on: glycogen synthase kinase-3 (GSK3A per assay name; protocol says GSK3B); assay: compounds binding glycogen synthase kinase-3 – biochemical, small-molecule microarray, 635 nm fluorescence, GSK3A, primary screen (AID 1103); details: fluorescence 635 nm, higher = more signal; also: the record names both GSK3A and GSK3B
# [17] = target: Epidermal growth factor receptor (Homo sapiens) (UniProt P00533); assay: compounds binding epidermal growth factor receptor – biochemical, small-molecule microarray, 635 nm fluorescence, primary screen (AID 1104); details: EGFR binding, higher = more signal;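 also: score merges 667 nm emission intensity with spot signal to noise over triplicate slides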
# Sequence of Epidermal growth factor receptor (Homo sapiens) (P00533 whole entry, looked up): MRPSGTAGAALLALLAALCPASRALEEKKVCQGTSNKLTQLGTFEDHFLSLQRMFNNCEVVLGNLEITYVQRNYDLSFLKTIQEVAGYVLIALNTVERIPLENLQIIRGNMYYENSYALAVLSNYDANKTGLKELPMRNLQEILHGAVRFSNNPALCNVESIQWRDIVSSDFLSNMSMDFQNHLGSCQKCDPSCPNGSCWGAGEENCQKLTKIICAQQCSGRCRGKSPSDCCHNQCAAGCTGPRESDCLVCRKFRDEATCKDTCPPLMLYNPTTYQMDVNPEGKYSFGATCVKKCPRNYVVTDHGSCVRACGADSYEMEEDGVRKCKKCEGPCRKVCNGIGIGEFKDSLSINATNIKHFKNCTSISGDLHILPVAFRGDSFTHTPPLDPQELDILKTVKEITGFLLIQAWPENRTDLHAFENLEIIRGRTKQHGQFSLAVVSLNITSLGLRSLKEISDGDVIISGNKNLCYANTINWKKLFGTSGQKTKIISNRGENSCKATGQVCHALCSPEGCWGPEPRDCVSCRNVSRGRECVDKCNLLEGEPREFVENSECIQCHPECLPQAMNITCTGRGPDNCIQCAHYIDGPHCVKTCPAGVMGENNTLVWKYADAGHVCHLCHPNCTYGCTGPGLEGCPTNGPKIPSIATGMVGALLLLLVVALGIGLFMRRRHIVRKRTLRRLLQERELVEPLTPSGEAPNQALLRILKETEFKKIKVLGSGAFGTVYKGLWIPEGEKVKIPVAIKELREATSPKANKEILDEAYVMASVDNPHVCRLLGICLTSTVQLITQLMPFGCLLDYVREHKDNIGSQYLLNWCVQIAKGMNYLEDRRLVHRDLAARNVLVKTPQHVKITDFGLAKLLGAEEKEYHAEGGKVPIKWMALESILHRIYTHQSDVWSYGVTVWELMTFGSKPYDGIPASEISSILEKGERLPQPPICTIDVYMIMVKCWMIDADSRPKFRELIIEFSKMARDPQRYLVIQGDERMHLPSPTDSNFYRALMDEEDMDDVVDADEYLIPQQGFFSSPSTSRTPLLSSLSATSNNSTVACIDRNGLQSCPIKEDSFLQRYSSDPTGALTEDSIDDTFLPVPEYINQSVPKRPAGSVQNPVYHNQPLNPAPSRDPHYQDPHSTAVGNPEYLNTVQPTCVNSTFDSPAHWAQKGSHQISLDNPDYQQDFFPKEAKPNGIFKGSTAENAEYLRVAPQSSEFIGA
# [18] = target: Follistatin-related protein 3 (Homo sapiens) (UniProt O95633); assay: compounds binding follistatin-related protein 3 – biochemical, small-molecule microarray, 635 nm fluorescence, primary screen (AID 1105); details: FSTL3 binding, higher = more signal;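 also: score merges emission near 667 nm and signal to noise per printed spot across three slides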
# Sequence of Follistatin-related protein 3 (Homo sapiens) (O95633 whole entry, looked up): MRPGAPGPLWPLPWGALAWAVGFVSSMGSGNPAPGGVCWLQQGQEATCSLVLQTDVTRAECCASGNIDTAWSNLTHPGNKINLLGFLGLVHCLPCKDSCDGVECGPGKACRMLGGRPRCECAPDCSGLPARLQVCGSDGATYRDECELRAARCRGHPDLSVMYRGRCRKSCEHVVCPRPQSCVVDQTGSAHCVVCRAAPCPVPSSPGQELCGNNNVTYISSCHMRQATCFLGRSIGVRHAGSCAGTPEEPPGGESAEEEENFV
# [19] = target: Dickkopf-related protein 1 (Homo sapiens) (UniProt O94907); assay: small molecules binding DKK1 protein – biochemical, small-molecule microarray, 635 nm fluorescence scan, primary screen (AID 1106); details: higher = more signal;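 also: score merges emission near 667 nm with signal to noise over three replicate slides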
# Sequence of Dickkopf-related protein 1 (Homo sapiens) (O94907 whole entry, looked up): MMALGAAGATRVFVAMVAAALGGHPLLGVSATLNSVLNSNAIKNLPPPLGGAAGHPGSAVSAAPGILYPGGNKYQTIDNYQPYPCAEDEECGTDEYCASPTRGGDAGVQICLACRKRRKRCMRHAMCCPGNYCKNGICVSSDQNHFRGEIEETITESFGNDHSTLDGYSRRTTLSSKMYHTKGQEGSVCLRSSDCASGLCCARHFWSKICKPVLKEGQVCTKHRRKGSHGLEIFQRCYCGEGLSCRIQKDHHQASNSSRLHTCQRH
# [20] = tested on: Inhibin beta A chain (activin A); assay: small molecules binding activin A – biochemical, small-molecule microarray, 635 nm fluorescence scan, primary screen (AID 1107); details: INHBA, higher = more signal;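 also: mouse activin A protein probed at 4.33 µg/mL on printed slides; score merges bound-protein fluorescence near 667 nm with spot signal-to-noise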
SMILES,composite z-score [1],z-score [2],z-score [3],z-score [4],composite z-score [5],z-score [6],composite z-score [7],composite z-score [8],composite z-score [9],composite z-score [10],composite z-score [11],composite z-score [12],composite z-score [13],z-score [14],composite z-score [15],composite z-score [16],composite z-score [17],composite z-score [18],composite z-score [19],composite z-score [20]
CCCC[C@@H]1C[C@H]1[C@@H](NS(=O)(=O)c1cccc2cccnc12)c1ccc(-c2ccccc2)cc1,-1.42,0.0994 (inactive),1.16 (inactive),0.676 (inactive),1.26,-0.781 (inactive),0.0141,-0.696,0.32,-0.0728,-0.383,0.583,1.09,1.19 (inactive),0.0068,-0.356,-1.26,-0.417,-0.475,0.76
CO[C@H]([C@@H](C)[C@H](OC)c1ccccc1)[C@H](C)[C@@H](OC)[C@H](C)C(C)=O,-0.694,0.474 (inactive),-0.0357 (inactive),-0.175 (inactive),-0.391,0.243 (inactive),-0.0159,-0.233,-0.177,-0.0996,-0.275,-0.442,-0.117,0.116 (inactive),0.173,-0.641,-0.577,-0.523,0.345,0.782
C[C@H]1Cc2c(-c3ccccc3)nc3c(c2CO1)CN(CCOc1ccccc1)CC3,1.56,-0.0387 (inactive),-1.24 (inactive),-0.142 (inactive),2.3,1.91 (inactive),-0.161,0.472,1.12,-0.0114,1.21,-0.357,-0.815,-0.512 (inactive),1.19,1.28,0.65,1.29,0.94,0.127
COCCOC(=O)N1C(=O)[C@@]2(c3cc(C#CCNC(N)=O)ccc31)[C@H](c1ccccc1OCCO)N1[C@H](c3ccccc3)[C@H](c3ccccc3)OC(=O)[C@H]1[C@@H]2C(=O)N1CCN(c2ncccn2)CC1,1.44,-0.0197 (inactive),2.11 (inactive),3.85 (inactive),2.22,0.961 (inactive),0.065,0.43,0.572,-0.0271,1.61,0.376,0.702,-0.099 (inactive),1.15,0.375,0.315,0.623,0.0239,1.35
COc1ccc([Si](C)(C)[C@H]2[C@H](CC(=O)N3CCC[C@H]3CO)O[C@@]3(C(=O)N(Cc4cccc(N5C(=O)COc6ccccc65)c4)c4ccccc43)[C@@H]2C)cc1,1.41,-2.58 (inactive),-0.769 (inactive),-0.827 (inactive),2.25,1.43 (inactive),-0.166,1.61,1.14,-0.142,1.21,-0.248,-0.364,-0.867 (inactive),0.369,0.803,0.771,0.959,0.519,0.572
